PubChem BioAssay (NCI)
Compounds without any hit were thinned out: in the full panel of roughly 83,000, 20% have a hit.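 Results are percent growth after 48 hours of single-concentration exposure. 100 means growth as in untreated cells, lower positive values show inhibition; negative values down to -100 show cell death.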 Unmarked numbers belong to inactive results. The source made the active and inactive calls. How the source made its calls: active means growth percent below 10; inactive means the rest.

Legend:
Experiment in all cases: NCI-60 one-dose screen, 48 h (100 = growth as untreated, 0 = no growth, -100 = all killed)
Conditions in all cases: 10 µM
NCI-H23 lung = test system: NCI-H23 lung
NCI-H226 lung = test system: NCI-H226 lung
NCI-H322M lung = test system: NCI-H322M lung
HOP-62 NSCLC = test system: HOP-62 NSCLC
NCI-H460 lung = test system: NCI-H460 lung
HOP-92 NSCLC = test system: HOP-92 NSCLC
NCI-H522 lung = test system: NCI-H522 lung
A549/ATCC NSCLC = test system: A549/ATCC NSCLC
786-0 renal = test system: 786-0 renal
COLO 205 colon = test system: COLO 205 colon
DU-145 prostate = test system: DU-145 prostate
K-562 leukemia = test system: K-562 leukemia
MALME-3M melanoma = test system: MALME-3M melanoma
MDA-MB-231 breast = test system: MDA-MB-231 breast
SF-268 CNS = test system: SF-268 CNS
SF-295 CNS = test system: SF-295 CNS
SF-539 CNS = test system: SF-539 CNS
UACC-257 melanoma = test system: UACC-257 melanoma
M14 melanoma = test system: M14 melanoma

Structure (SMILES)	growth (NCI-H23 lung)	growth (NCI-H226 lung)	growth (NCI-H322M lung)	growth (HOP-62 NSCLC)	growth (NCI-H460 lung)	growth (HOP-92 NSCLC)	growth (NCI-H522 lung)	growth (A549/ATCC NSCLC)	growth (786-0 renal)	growth (COLO 205 colon)	growth (DU-145 prostate)	growth (K-562 leukemia)	growth (MALME-3M melanoma)	growth (MDA-MB-231 breast)	growth (SF-268 CNS)	growth (SF-295 CNS)	growth (SF-539 CNS)	growth (UACC-257 melanoma)	growth (M14 melanoma)
O=c1c2ccccc2nc(COc2ccccc2)n1/N=C/c1ccc(N2CCOCC2)cc1	59.2%	37.9%	66.6%	18.4%	66.2%	-1.3% (active)	33.6%	73.7%	45.5%	80.8%	77.5%	103%	56.8%	26%	26.4%	69.8%	34.1%	95.7%	93.9%
COc1cccc(-c2ccnc(/N=C(\N)Nc3ccc(S(=O)(=O)Nc4nc(C)cc(C)n4)cc3)n2)c1	98.2%	80.3%	107%	84.6%	106%	106%	91.5%	102%	101%	114%	111%	92%	98%	95.9%	104%	93.7%	95.2%	111%	114%
NS(=O)(=O)c1ccc(NC(=O)CSc2ccc(-c3ccc(Cl)cc3)nn2)c(Br)c1	61.1%	-5.33% (active)	48.5%	2.17% (active)	23%	-14.4% (active)	63.6%	28.5%	19.1%	69.4%	32.5%	74.6%	29.2%	8.72% (active)	27.9%	3.43% (active)	28.4%	75.5%	85.1%
COc1cc(/C=C/C(=O)c2ccc(F)cc2)ccc1Oc1nc(Nc2ccc(F)cc2)nc(N(C)C)n1	66.8%	53.7%	79.1%	93.5%	69.6%	65.6%	62.3%	74.1%	71%	118%	78.4%	25.7%	84.4%	59.4%	54.8%	53.1%	77.5%	47.7%	68.6%
Cc1ccc(CNC(=O)Cc2ccc3c(c2)CN(C2CCC(=O)NC2=O)C3=O)cc1 (centres undefined)	66.5%	3.79% (active)	16.1%	-10.2% (active)	95%	-22.5% (active)	9.7% (active)	10.6%	0.61% (active)	-12.5% (active)	30.2%	14.5%	-64.1% (active)	-36.7% (active)	9.5% (active)	6.35% (active)	18.6%	70.5%	-23.5% (active)
O=C(NO)c1ccc(CNc2nc(-c3ccccc3)c3ccccc3n2)cc1	-49% (active)	6.26% (active)	11%	0.931% (active)	4.48% (active)	-35.6% (active)	-30.9% (active)	12.3%	10.9%	-80.4% (active)	10.2%	9.84% (active)	-34.4% (active)	-21.8% (active)	7.8% (active)	-49% (active)	1.02% (active)	1.34% (active)	9.54% (active)
O=c1[nH]c2ccccc2cc1CSc1ccc(Nc2nccc(-c3ccc(Cl)cc3)n2)cc1	-26.6% (active)	-70.5% (active)	0.401% (active)	-68% (active)	-59.6% (active)	-68.1% (active)	2.64% (active)	-39.7% (active)	-80.1% (active)	-16% (active)	-52% (active)	36.2%	-54.3% (active)	-56.1% (active)	2.16% (active)	-90.8% (active)	-89% (active)	54.1%	30.8%
O=C(Nc1ccc(Cl)c(C(F)(F)F)c1)c1cncc(C#Cc2cnc3ccc(N4CCOCC4)nn23)c1	-18.7% (active)	-32.8% (active)	6.5% (active)	11.1%	29.3%	-48.6% (active)	-11.3% (active)	16.1%	-28.5% (active)	11.9%	20.6%	13.3%	-39.8% (active)	-44.6% (active)	7.89% (active)	5.28% (active)	-42% (active)	6.55% (active)	11.3%
COc1ccc2[nH]c(=O)c(CSc3ccc(Nc4nccc(-c5ccc(Cl)cc5)n4)cc3)cc2c1	83.9%	38.8%	95.7%	104%	112%	93.2%	86.7%	98.1%	109%	108%	111%	81.9%	113%	90.1%	99.9%	102%	-41% (active)	120%	109%
COc1ccc(C2NC(=S)NC(C)=C2C(=O)OC(C)C)cc1OC (centres undefined)	111%	94.8%	96.8%	103%	114%	101%	102%	114%	93.2%	140%	110%	105%	95.7%	105%	107%	97.4%	103%	119%	105%
CCOC(=O)C1=C(N)N(c2ccc(C)cc2)C2=C(C(=O)CC(C)(C)C2)C1c1ccccc1OC (centres undefined)	109%	99.7%	93.4%	106%	111%	117%	97.6%	107%	99.6%	134%	107%	98.4%	93.4%	95.5%	100%	91%	101%	104%	112%
O=C(NCCCCCCCCCC[P+](c1ccccc1)(c1ccccc1)c1ccccc1)c1ccc(-n2nc(-c3ccccc3O)nc2-c2ccccc2O)cc1	-66.8% (active)	-58.9% (active)	-91.1% (active)	-64.1% (active)	8.35% (active)	-74.9% (active)	-78.3% (active)	-51.9% (active)	-64% (active)	-83.1% (active)	-45.8% (active)	6.35% (active)	-94% (active)	-73.6% (active)	-28.8% (active)	-90.4% (active)	-95.9% (active)	-71.5% (active)	-84.9% (active)
O=C(CNc1nc(-c2ccccc2)cs1)Nc1ccc([N+](=O)[O-])cc1Cl	0.556% (active)	31.5%	60.3%	42.4%	51.6%	29%	-19.1% (active)	44.1%	38.1%	60.7%	54.8%	12.2%	24%	10.8%	29.6%	34.2%	2.17% (active)	58.5%	34.4%
O=C(CNc1nc(-c2ccccc2)cs1)Nc1ccc([N+](=O)[O-])cc1	-6.85% (active)	29.4%	6.59% (active)	33.3%	35%	42.8%	-74.6% (active)	42.8%	16%	-83.3% (active)	45.2%	9.52% (active)	-66.6% (active)	-13.4% (active)	38.4%	26%	-28.2% (active)	39.5%	30.2%
CCCn1c(=O)c2[nH]c(-c3ccc(OCc4nc5ccc(C#N)cc5[nH]4)cc3)nc2n(CCC)c1=O	81.5%	51.2%	76.3%	77.9%	66.2%	78.5%	71.1%	79.9%	72.1%	94.9%	79%	41.6%	73.2%	30.8%	80.4%	76.7%	64.9%	99.5%	99.6%
O=C(CSc1nnc(-c2c[nH]c3ccccc23)n1-c1ccccc1)c1ccccc1	44.9%	4.48% (active)	81.2%	23.4%	61.8%	47%	71.6%	85.5%	29.6%	93.4%	85.7%	52.8%	37.4%	27%	31.7%	72%	7.59% (active)	103%	73.6%
